Some test systems named below: T-47D breast; BT-549 breast; MDA-MB-435 melanoma; SW-620 colon; MCF7 breast; HCT-116 colon; HCC-2998 colon; KM12 colon.
Common to all, as to assay: NCI-60 one-dose screen, 48 h (100 = growth as untreated, 0 = no growth, -100 = all killed)
What all share (settings): 10 µM unless noted

For 14 molecules, growth results are on record in PubChem BioAssay (NCI).

About 83,000 compounds went through this panel and 20% of them were active in at least one assay; those are over-represented in the sample as a whole.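 Single-concentration screen, 48 h exposure, 96-well plates. Endpoint: percent growth. Below 10 = active.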 Unmarked numbers belong to inactive results. Active and inactive are the calls of the source.

In the case of `COc1cccc(CCNc2ncnc3c2ncn3Cc2nnc3c4ccccc4c(Cl)nn23)c1`, the growth was 48.5% in the assay on T-47D breast; 47.8% in the assay with BT-549 breast; 57.5% with MDA-MB-435 melanoma; 57.4% in the assay with SW-620 colon; 63% with MCF7 breast; 39.6% with HCT-116 colon. Further, the growth in the assay with HCC-2998 colon is 91.9%; with KM12 colon it was 80%.

For the molecule `CC1=C2[C@@H](CC1)[C@]1(C)O[C@@](c3ccccc3)(C[C@H]1OC(=O)CO)[C@H]2OC(=O)/C=C/c1ccccc1`, the growth was 65.2% with T-47D breast; 0.952% (active) in the assay on BT-549 breast; -80.7% (active) with MDA-MB-435 melanoma; 104% in the assay with SW-620 colon; 78.6% in the assay with MCF7 breast; 86.2% with HCT-116 colon. The growth in the assay on HCC-2998 colon is 93.2%; with KM12 colon, 88.4%.

Take `CN1C(=O)/C(=C2\SC(=Nc3ccccc3)N(Nc3ccccc3)C2=O)c2ccccc21`: the growth in the assay with T-47D breast is 82.2%; with BT-549 breast, 109%; in the assay with MDA-MB-435 melanoma, 106%; with SW-620 colon, 98.3%; with MCF7 breast it was 86.2%; with HCT-116 colon, 104%. Moreover, the growth was 113% with HCC-2998 colon and 103% in the assay on KM12 colon.

For `C=C1C(=O)O[C@H]2[C@H]1CC/C(CNC(=O)c1c[nH]c3ccc(F)cc13)=C\CC[C@@]1(C)O[C@@H]21`, the growth in the assay on T-47D breast was -39.6% (active); in the assay on BT-549 breast, 13%; in the assay on MDA-MB-435 melanoma, 3.64% (active); in the assay on SW-620 colon, -48.9% (active); in the assay with MCF7 breast, -26.3% (active); with HCT-116 colon it was -49.1% (active). Also, the growth was -79.3% (active) in the assay on HCC-2998 colon and 42.4% with KM12 colon.

For `N#Cc1ccc(O)c(C2=NCC(Cc3ccccc3)O2)c1` (configuration not stated), the growth with T-47D breast was -1.96% (active); in the assay with BT-549 breast it was 37.7%; in the assay on MDA-MB-435 melanoma it was 64.5%; in the assay with SW-620 colon it was 40.2%; in the assay with MCF7 breast, 39%; in the assay on HCT-116 colon it was 14.9%. For the same molecule, the growth was 72.3% with HCC-2998 colon and 40.9% in the assay on KM12 colon.

On to `N#CC1=C(N)Oc2ccc3ccccc3c2C1c1ccc([N+](=O)[O-])cc1` (configuration not stated), for which the growth is 82.5% with T-47D breast; 91.7% in the assay with BT-549 breast; -51.3% (active) with MDA-MB-435 melanoma; 100% in the assay with SW-620 colon; 66% in the assay on MCF7 breast; 85.5% in the assay with HCT-116 colon. In addition, the growth was 107% in the assay with HCC-2998 colon and 95.5% in the assay on KM12 colon.

For `COc1ccc(/C=C/C(=O)c2cc3c(N)c(C(=O)Nc4cccc(Cl)c4C)sc3nc2C)cc1`, the growth was 38.9% in the assay with T-47D breast; -19% (active) in the assay on BT-549 breast; -28.2% (active) in the assay with MDA-MB-435 melanoma; 13.2% in the assay with SW-620 colon; 7.78% (active) with MCF7 breast; 5.3% (active) in the assay with HCT-116 colon. Further, the growth is 1.15% (active) in the assay on HCC-2998 colon and 7.8% (active) in the assay with KM12 colon.

With `COc1ccc(-c2nn(-c3ccccc3)cc2/C=C/C(=O)NNC(=O)Nc2ccc(C)cc2)cc1`, the growth with T-47D breast was 92.3%; in the assay on BT-549 breast, 114%; with MDA-MB-435 melanoma it was 99.9%; in the assay with SW-620 colon it was 95.1%; in the assay with MCF7 breast, 91.9%; in the assay with HCT-116 colon, 77.7%. In addition, the growth in the assay on HCC-2998 colon was 96.7%; with KM12 colon it was 101%.

As for `O=C(CN1CCN(c2cc3c(cc2F)c(=O)c(C(=O)O)cn3C2CC2)CC1)N/N=C/c1ccco1`, the growth was 86.8% in the assay on T-47D breast; 95.2% in the assay on BT-549 breast; 102% in the assay with MDA-MB-435 melanoma; 99.6% in the assay with SW-620 colon; 87.1% with MCF7 breast; 97.1% in the assay on HCT-116 colon. The growth is 107% with HCC-2998 colon and 102% in the assay with KM12 colon.

As for `O=C(CCCCCNC(=O)c1cc(=O)c(O)co1)Nc1ccccc1`, the growth with T-47D breast was 104%; with BT-549 breast, 95.9%; in the assay with MDA-MB-435 melanoma it was 100%; in the assay with SW-620 colon, 101%; in the assay with MCF7 breast it was 88.6%; with HCT-116 colon, 97.6%. The growth in the assay on HCC-2998 colon is 101%; in the assay on KM12 colon, 100%.

As for `O=S(=O)(Nc1cc(Sc2cccc3cccnc23)c(O)c2ccccc12)c1ccccc1`, the growth with T-47D breast is -26% (active); in the assay on BT-549 breast, 31.4%; in the assay on MDA-MB-435 melanoma, 11.3%; in the assay on SW-620 colon, -67.8% (active); in the assay with MCF7 breast it was -54.6% (active); in the assay on HCT-116 colon, -15.2% (active). In addition, the figures for the growth in the assay with HCC-2998 colon and with KM12 colon were 36.9% and 13.6%, respectively.

In the case of `[2H]C([2H])([2H])Oc1ccc(F)cc1/C=C/C(=O)/C=C(/C=C/c1cc(F)ccc1OC([2H])([2H])[2H])OB(F)F`, the growth in the assay on T-47D breast is 54.2%; in the assay on BT-549 breast, 87.7%; with MDA-MB-435 melanoma, 70.8%; in the assay with SW-620 colon it was 45.1%; in the assay with MCF7 breast it was 37%; with HCT-116 colon it was 43.2%. In addition, the growth in the assay with HCC-2998 colon was 114%; in the assay with KM12 colon, 101%.

`Clc1ccccc1-c1cnn2cc(-c3ccccc3)cnc12`: the growth was 78.9% in the assay with T-47D breast; 83.1% in the assay with BT-549 breast; 44.8% with MDA-MB-435 melanoma; 76.9% in the assay with SW-620 colon; 75.3% in the assay with MCF7 breast; 69% in the assay with HCT-116 colon. For the same molecule, the growth in the assay with HCC-2998 colon was 85.9%; in the assay with KM12 colon, 63.8%.

Consider `CCOC(=O)C1=C(C)C(Cl)=N/C1=C\c1[nH]c(Cl)c(C)c1C(=O)OCC`, for which the growth in the assay on T-47D breast is 94.9%; in the assay with BT-549 breast, 91.2%; in the assay with MDA-MB-435 melanoma, 103%; in the assay on SW-620 colon it was 106%; in the assay with MCF7 breast, 90.3%; with HCT-116 colon it was 84.5%. Besides, the growth in the assay with HCC-2998 colon is 130%; in the assay on KM12 colon, 100%.
